The values below come from PubChem BioAssay (EPA / NIEHS).

The structures appear in SMILES notation. Inconclusive results are not listed. Activity calls are given as the source filed them. The calls were made as follows: active = hit-call score of the fitted dose curve at least 0.9, where 1 is the maximum; inconclusive = response in the unintended direction; inactive = score below 0.9.

Chain of human Peroxisome Proliferator-activated Receptor alpha (PPARa), PPARA (gene 5465) (Q07869 whole entry, looked up): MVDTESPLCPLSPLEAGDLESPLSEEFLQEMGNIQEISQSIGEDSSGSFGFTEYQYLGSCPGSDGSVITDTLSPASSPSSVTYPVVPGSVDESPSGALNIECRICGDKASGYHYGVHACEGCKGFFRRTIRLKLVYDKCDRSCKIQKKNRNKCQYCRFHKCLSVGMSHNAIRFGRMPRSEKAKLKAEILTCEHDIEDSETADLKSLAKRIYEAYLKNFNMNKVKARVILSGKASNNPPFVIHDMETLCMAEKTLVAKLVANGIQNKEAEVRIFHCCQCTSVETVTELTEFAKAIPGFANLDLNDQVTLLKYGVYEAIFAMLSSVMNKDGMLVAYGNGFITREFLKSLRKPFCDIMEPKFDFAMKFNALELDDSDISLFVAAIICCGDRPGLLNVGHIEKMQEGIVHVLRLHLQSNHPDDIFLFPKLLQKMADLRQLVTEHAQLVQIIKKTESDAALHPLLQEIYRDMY

The target of this assay is human Peroxisome Proliferator-activated Receptor alpha (PPARa), PPARA (gene 5465) (UniProt Q07869). Nature of the assay: ATG_PPARa_TRANS: Attagene TRANS-FACTORIAL HepG2 Assay for human Peroxisome Proliferator-activated Receptor alpha (PPARa) (AID 2283001).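 As to AC50: potency for gain of reporter signal over DMSO so agonist or activator.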 Here is the method:
ATG_TRANS is a cell-based, multiplexed-readout assay that uses HepG2, a human liver cell line, with measurements taken at 24 hours after chemical dosing in a 24-well plate.ATG_PPARa_TRANS is one of 30 assay component(s) measured or calculated from the ATG_TRANS assay. It is designed to make measurements of mRNA induction, a form of inducible reporter, as detected with fluorescence intensity signals by Reverse transcription polymerase chain reaction (RT-PCR) and Capillary electrophoresis technology.Data from the assay component ATG_PPARa_TRANS was analyzed into 1 assay endpoint. This assay endpoint, ATG_PPARa_TRANS, was analyzed in the positive analysis fitting direction relative to DMSO as the negative control and baseline of activity. Using a type of inducible reporter, measures of mRNA for gain-of-signal activity can be used to understand the reporter gene at the transcription factor-level as they relate to the gene PPARA. Furthermore, this assay endpoint can be referred to as a primary readout, because this assay has produced multiple assay endpoints where this one serves a reporter gene function. To generalize the intended target to other relatable targets, this assay endpoint is annotated to the nuclear receptor intended target family, where the subfamily is non-steroidal.
Human liver HepG2 cells are transiently transfected with multiple reporter transcription units (MRTUs) in 6-well plates using FuGene 6 reagent (Roche; 3 ml FuGene/1 mg DNA). The MRTU constructs are regulated by a cis-regulating element (promoter). […] A major difference between the CIS and TRANS system is that in CIS activities of endogenous TFs are measured, whereas the TRANS assay evaluates changes in activities of exogenous, chimeric NR-Gal4 proteins. […] At the end of 24 hour incubation, total RNA was isolated using TriZol reagent (Invitrogen). The isolated RNA is then reverse-transcribed using oligo(dT) primer and Mo-MLV reverse transcriptase (Invitrogen) with DNAse I (Ambion) treatment for 30 min. The one-tenth of the produced cDNA was amplified by PCR using Taq DNA polymerase (Invitrogen) and two reporter sequence-specific primers. The PCR products were fluorescently labeled by primer extension with 6-arboxyfluorescein (6-FAM) 5'-labeled reporter sequence-specific primer (2 min at 95 C, 20 s at 68 C and 10 min at 72 C) and these products were digested with 5U of HpaI (New England Biolabs) for 2h at 37 C. The fragments were purified using Qiaquick PCR columns (Qiagen), analyzed on an ABI 3130xL genetic analyzer (Applied Biosystems) with peak positions identified by using a set of X-rhodamine (ROX)-labeled MapMarker1000 molecular weight standards (BioVentures). The raw capillary electrophoresis data was processed using Attagraph software (Attagene).
As to `c1ccc2cnccc2c1`, the molecule was called inactive.

Take `CC(C)c1cccc(C(C)C)c1N`: the call was inactive. Same read-out and setting: the result for `CCCCCCCC(=O)OCC` reads “inactive”.

Take `Oc1c(Cl)cc(Cl)c(Cl)c1Cl`: the AC50 is 27.2 µM (active). As to `C=C(C)[C@@H]1CC=C(C)CC1`, the molecule was called inactive. As for `C=CCCCCCCCCOC(C)=O`, the outcome was inactive. Turning to `Oc1ccccc1Cc1ccccc1O`, the molecule was called inactive. Same read-out and setting: the value for `CC(C)CCCCCOC(=O)CS` was “inactive”; that for `Fc1ccc(Br)cc1` was “inactive”; that for `O=C1CCCCCCCCCCC1` was “inactive”. Still for that read-out and setting: the value for `C=C(C)C1CC=C(C)CC1` (stereo not given) was “inactive”; that for `COc1ccc(C(=O)/C(Br)=C\C(=O)O)cc1` was “inactive”. On the same count and under the same terms, the result for `CC(=O)OCc1ccccc1` reads “inactive”. With `Cc1ccc2c(c1)CCCN2`, the molecule was called inactive. Turning to `C=C[Si](OCCOC)(OCCOC)OCCOC`, the call was inactive. Take `CCC1(C)C(=O)N(Cl)C(=O)N1Cl` (stereo not given): the outcome was inactive. Same read-out and setting: the result for `C=CC(=O)OCCCCCCOC(=O)C=C` reads “inactive”; that for `C=CCNCC=C`, “inactive”.

Turning to `Nc1ccc(O)c([N+](=O)[O-])c1`, the result was inactive.

Turning to `CC(C)c1ccc2ncccc2c1`, the result was inactive. As for `C=CC(=O)OCCCCCCCCCC`, the molecule was called inactive.

Turning to `CCCCCCCOC(=O)c1ccc(O)cc1`, the molecule was called inactive.

Take `CC(C)=CCl`: the call was inactive.

Regarding `CCCCC(CC)COC(=O)/C=C/c1ccc(OC)cc1` (stereo not given), the call was inactive.

For the molecule `O=C(O)c1cc(O)c2ccccc2c1O`, the call was inactive. Regarding `CCCC1CCCC(=O)O1` (stereo not given), the result was inactive. Still for that read-out and setting: the value for `CCc1cccc(C)c1N` was “inactive”. On the same count and under the same terms, the value for `NC(=O)Nc1ccccc1` was “inactive”; that for `O=C1c2ccccc2C(=O)c2cc(S(=O)(=O)O)ccc21` was “inactive”; that for `COC(=O)c1ccccc1C` was “inactive”. The same measure, in the same setting: the value for `CCOC(=O)c1ccc(C)cc1` was “inactive”; that for `CCCCC(C=O)CC` (stereo not given) was “inactive”. For the molecule `O=C1CCCN1C1CCCCC1`, the molecule was classed as inactive.

`Cc1c(C(=O)c2c[nH]n(C)c2=O)ccc(S(C)(=O)=O)c1C1=NOCC1`: the molecule was classed as inactive. Turning to `CCOC(=O)C1=NN(c2ccc(Cl)cc2Cl)C(C)(C(=O)OCC)C1` (stereo not given), the molecule was called inactive. Still for that read-out and setting: the value for `C=CC(=O)NC(C)(C)C` was “inactive”; that for `CC(=O)OCCc1ccccc1` was “inactive”; that for `Cc1cc(C)c(C=O)c(C)c1` was “inactive”. With `Clc1cc(Cl)c(Cl)c(Cl)c1Cl`, the result was inactive. On to `C[N+](C)(C)CCCNS(=O)(=O)C(F)(F)C(F)(F)C(F)(F)C(F)(F)C(F)(F)C(F)(F)C(F)(F)C(F)(F)F`, for which the molecule was classed as inactive.

In general, AC50 refers to the concentration giving half of the maximal activity seen.
